Source: PubChem BioAssay (NCI)
Values joined by “and” are separate entries in the source; they are usually repeats but may differ in a detail not shown here. Equal entries are not always repeated. This is part of a sample that, as a whole, favours compounds with a hit. Of some 83,000 tested, about 20% had one in any assay.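 Each cell line was grown in a 96-well plate and treated with one concentration of compound for 48 hours. Values below 10 were considered active.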 Active and inactive are the calls of the source.

Each molecule was assayed on EKVX NSCLC (assay: NCI-60 one-dose screen, 48 h (100 = growth as untreated, 0 = no growth, -100 = all killed)). Conditions: 10 µM unless noted.

| Structure (SMILES) | growth |
| --- | --- |
| O=[N+]([O-])c1ccccc1/C=N\Nc1ccccc1 | 69.3% (inactive) and 93.5% (inactive) |
| CCN(CC)CCNc1cc(-c2cccc(OC(F)(F)F)c2)nc2ccc(N3CCCC3)cc12 | 73.5% (inactive) and 59.5% (inactive) and 42.8% (inactive) |
| CC(=O)Nc1cc(S(=O)(=O)O)cc2cc(S(=O)(=O)O)c(N=Nc3ccccc3)c(O)c12 | 115% (inactive) and 113% (inactive) |
| CC(C)CNC(=O)c1ccccc1C(=O)NC1(C(=O)NCC(C)C)CCCC1 | 96.7% (inactive) and 109% (inactive) |
| COc1cc2nc(N3CCN(C(=O)C4COc5ccccc5O4)CC3)nc(N)c2cc1OC (stereo not given) | 97.5% (inactive) |
| O=C(Cc1cccc2ccccc12)N/N=C/c1ccc2c(c1)CCC2 | 78.8% (inactive) |
| CC1=C(/C=C/C(C)=C/C=C/C(C)=C/C(=O)O)C(C)(C)CCC1 | 84% (inactive) and 92.2% (inactive) and 87.7% (inactive) |
| O=C(Nc1ccc(Br)cc1)c1cc(Br)ccc1O | 11% (inactive) and 13.6% (inactive) |
| Cc1cc(-c2ccc(NS(=O)(=O)c3ccccc3)c(C)c2)ccc1NS(=O)(=O)c1ccccc1 | 61.5% (inactive) and 73.6% (inactive) |
| O=C(CCl)c1ccc2c(c1)Nc1ccccc1S2 | 98.6% (inactive) |
| CC1CCCc2sc3nc(NNC(=O)c4cnccn4)n(-c4ccccc4)c(=O)c3c21 (stereo not given) | 14.8% (inactive) and 7.14% (active) |
| Cc1cc(O)c(C(C)C)cc1N | 95% (inactive) and 104% (inactive) |
| COc1ccc2cc3[n+](cc2c1OC)CCc1cc2c(cc1-3)OCO2 | 26.3% (inactive) and 65.5% (inactive) |
| COc1c(/C(C)=N/N=c2sc(C(C)=O)nn2-c2ccc(Cl)cc2)c(Oc2ccccc2)c(OC)c2occc12 | 93.1% (inactive) and 99.8% (inactive) |
| OC(COc1cccc2ccccc12)CN1CCN(c2ccc(Cl)cc2)CC1 (stereo not given) | 108% (inactive) and 94.9% (inactive) |
| CNc1ccc2nc3ccc(=[N+](C)C)cc-3sc2c1 | 40.9% (inactive) and 44.1% (inactive) |
| CC1=NN(c2ccccc2)C(=O)C1C(=O)c1ccccc1 (stereo not given) | 95% (inactive) |
| OCCN1CCN(CCO)CC1 | 107% (inactive) and 85.1% (inactive) and 114% (inactive) |

| Structure (SMILES) | growth |
| --- | --- |
| CC1=CCC2CC1C2(C)C (stereo not given) | 91.7% (inactive) and 83.2% (inactive) |
| COc1cc(/C=N/Nc2nc3c([nH]2)c(=O)n(C)c(=O)n3C)ccc1O | 103% (inactive) and 119% (inactive) |
| S=C(S)N1CCCC1 | 114% (inactive) and 99% (inactive) |
| CC(=O)Oc1cc(C(=O)O)cc(OC(C)=O)c1OC(C)=O | 84.3% (inactive) and 105% (inactive) |
| CCN(CC)C(=O)c1cccnc1 | 112% (inactive) |
| O=C(Nc1cccc(Cl)c1)c1cc2ccccc2cc1O | 10.5% (inactive) and 15.9% (inactive) |
| Cn1c(SSc2ccc(-c3cccnc3)n2C)ccc1-c1cccnc1 | 94.8% (inactive) and 99.5% (inactive) |
| CN1CCN(CCC=C2c3ccccc3Sc3ccc(S(=O)(=O)N(C)C)cc32)CC1 | 80.1% (inactive) and 84.8% (inactive) |
| Oc1c(Cl)cc(Cl)cc1Sc1cc(Cl)cc(Cl)c1O | 50% (inactive) and 23.4% (inactive) and 89% (inactive) |
| Cn1c(=O)n(-c2ccc(C(C)(C)C#N)cc2)c2c3cc(-c4cnc5ccccc5c4)ccc3ncc21 | 7.47% (active) and 2.62% (active) |
| O=C(N/N=C/c1ccccc1)N/N=C/c1ccccc1 | 104% (inactive) and 101% (inactive) |
| COc1ccc(-c2cn[nH]c2-c2cc(OC)c(OC)c(OC)c2)cc1N | 47.5% (inactive) and 44% (inactive) |
| C1CCCCNCCC1 | 99.8% (inactive) |
| COc1ccccc1C(C)=O | 98% (inactive) |
| NS(=O)(=O)c1cc2c(cc1Cl)NC(C(Cl)Cl)NS2(=O)=O (stereo not given) | 89.3% (inactive) and 110% (inactive) |
| O=C(Oc1cccc(OC(=O)c2ccccc2)c1)c1ccccc1 | 102% (inactive) and 104% (inactive) |
| CC1(c2ccc3ccccc3c2)CCC(=O)O1 (stereo not given) | 111% (inactive) |
